Screening data from PubChem.
BAZ2B inh – qHTS Assay for Inhibitors of BAZ2B. AID 504333, 2011. AlphaScreen BAZ2B-H3K14Ac peptide displacement. Potency, µM (doses to about 114 µM), without a hit: at the highest dose activity change, negative = inhibition, most hits filed as inhibitors. Bromodomain adjacent to zinc finger domain protein 2B (Homo sapiens), Q9UIF8. actives 4.4% (n = 360,000); also: potency is read from the fitted curve at half-maximal effect; % is scaled to controls: 0 for no effect and ±100 for the full control effect; nearly all actives have a fitted effect of over 60% in size
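BAZ2B 50 nM plus b-H3(5-23)K14Ac 50 nM, PBS pH 7.4/0.01% Tween-20, 30 min RT; compound added (max 110 uM), 30 min RT; streptavidin donor/Ni-chelate acceptor beads 10 ug/mL final, 20 min dark; AlphaScreen read.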
JMJD2A Tudor – qHTS Assay for Inhibitors of JMJD2A-Tudor Domain | Potency, µM (top dose mostly 114 µM), without a hit: at the top dose activity change, negative = inhibition, hits mostly inhibitors | actives 4.4% (n = 390,000) | AlphaScreen JMJD2A-Tudor / H3K4me3 peptide binding; also: potency is read from the fitted curve at half-maximal effect; % is scaled to controls: 0 for no effect and ±100 for the full control effect; nearly all actives have a fitted effect of over 50% in size
Sfp inh – qHTS Assay for Inhibitors of Bacillus subtilis Sfp phosphopantetheinyl transferase (PPTase); 4'-phosphopantetheinyl transferase ffp (Bacillus subtilis), Q9F4F7; Biochemical Sfp PPTase activity, qHTS; Potency, µM, for the others: largest response in the series, negative = inhibition, usual class: inhibitors; actives 3.5% (n = 310,000); AID 1490, 2009;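 also: the enzyme is Sfp with the accession as filed and its product quenches rhodamine fluorescence; potency is read from the fitted curve at half-maximal effect; 0% = enzyme reaction without inhibitor and -100% = no enzyme wells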
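Step 1, compound plus 15 nM Sfp-PPTase, 15 min, room temperature. Step 2, add rhodamine-CoA (5 uM) and BHQ-2-YbbR (12.5 uM). Step 3, read 525/598 nm fluorescence at 0 and 30 min.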
HP1b binding inh – HTS for Inhibitors of HP1-beta Chromodomain Interactions with Methylated Histone Tails; Chromobox protein homolog 1 (Homo sapiens), P83916; AlphaScreen HP1-beta / biotin-H3K9me3 peptide binding; Potency, µM (series often up to 114 µM), without a hit: at the highest dose activity change, negative = inhibition, usual class: inhibitors; actives 0.56% (n = 390,000); also: potency is read from the fitted curve at half-maximal effect; nearly all actives have a fitted effect of over 70% in size
Target sequence (P83916 whole entry, looked up): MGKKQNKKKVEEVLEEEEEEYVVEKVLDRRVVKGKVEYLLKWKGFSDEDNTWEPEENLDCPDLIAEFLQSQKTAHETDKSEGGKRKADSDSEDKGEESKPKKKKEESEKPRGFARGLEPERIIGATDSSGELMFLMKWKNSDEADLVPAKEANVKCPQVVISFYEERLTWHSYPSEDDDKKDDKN
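HP1-beta protein (50 nM final) preincubated 30 min at room temperature with biotinylated H3(1-18)K9me3 peptide (50 nM) in PBS pH 7.4, 0.01% Tween-20, then compound added for 30 min. AlphaScreen streptavidin donor/nickel chelate acceptor beads (10 ug/mL final), 30 min dark, luminescence read.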
L3MBTL1 inh – qHTS Assay for the Inhibitors of L3MBTL1; Potency, µM (top dose mostly 57.1 µM), for inactives: at the top dose activity, negative = inhibition, hits mostly inhibitors; Lethal(3)malignant brain tumor-like protein 1 (Homo sapiens), Q9Y468; AID 485360, 2010; actives 0.66% (n = 230,000); AlphaScreen L3MBTL1–H3K9me1 peptide binding; also: potency is read from the fitted curve at half-maximal effect; % is scaled to controls: 0 for no effect and ±100 for the full control effect; nearly all actives have a fitted effect of over 60% in size
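Read-out is AlphaScreen signal from streptavidin donor and nickel chelate acceptor beads (10 ug/mL final each) bridging L3MBTL1 (50 nM) and biotinylated K9-monomethylated H3(1-15) peptide (75 nM), after 30 min compound exposure at room temperature.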
G9a inh-1 – qHTS Assay for Inhibitors of Histone Lysine Methyltransferase G9a. Histone-lysine N-methyltransferase EHMT2 (Homo sapiens), Q96KQ7. AID 504332, 2011. Potency, µM (series often up to 102 µM), for the others: at the top dose activity, negative = inhibition, most hits filed as inhibitors. actives 8.8% (n = 350,000). G9a H3K9 monomethylation, AlphaScreen, 2 h; also: potency is read from the fitted curve at half-maximal effect; % is scaled to controls: 0 for no effect and ±100 for the full control effect; nearly all actives have a fitted effect of over 75% in size
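Quantitative HTS format: methyltransferase activity on a biotin-tagged H3K9 peptide is measured by AlphaScreen, using a rabbit anti-monomethyl-H3K9 antibody with streptavidin donor and anti-IgG acceptor beads. Final levels are 20 nM enzyme, 500 nM peptide, 20 uM SAM; 2 h RT.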
JMJD2E inh – Confirmation qHTS Assay for Inhibitors of Human Jumonji Domain Containing 2E (JMJD2E) | shares compounds with JMJD2A Tudor | Recombinant JMJD2E, FDH-coupled NADH fluorescence (FDH is formaldehyde dehydrogenase) | Potency, µM (series often up to 56.8 µM), without a hit: at the top dose activity change, negative = inhibition, most hits filed as inhibitors | actives 93% (n = 140) | AID 2677, 2010
Target sequence (B2RXH2 1-337 limits assumed): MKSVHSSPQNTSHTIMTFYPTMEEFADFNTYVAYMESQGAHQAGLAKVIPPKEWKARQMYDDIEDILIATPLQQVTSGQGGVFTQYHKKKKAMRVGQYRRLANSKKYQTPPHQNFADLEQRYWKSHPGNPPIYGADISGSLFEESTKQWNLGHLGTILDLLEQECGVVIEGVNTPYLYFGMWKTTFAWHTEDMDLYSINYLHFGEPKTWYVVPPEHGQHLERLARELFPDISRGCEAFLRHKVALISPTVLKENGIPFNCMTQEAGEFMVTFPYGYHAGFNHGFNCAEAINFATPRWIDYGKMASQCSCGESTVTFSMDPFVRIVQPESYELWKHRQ
FDH inh – Counterscreen for JMJD2E Inhibitors: qHTS Assay for Inhibitors of Formaldehyde Dehydrogenase (FDH) | FDH enzyme assay, NADH fluorescence kinetic | Potency, µM (top dose mostly 56.7 µM), inactives show top-dose activity, negative = inhibition, actives largely listed as inhibitors | shares compounds with JMJD2A Tudor | actives 10% (n = 140)
JMJD2E MALDI inh – MALDI-TOF-MS Assay for Inhibitors of Human Jumonji Domain Containing 2E (JMJD2E); shares compounds with JMJD2A Tudor; Potency, µM, hits mostly inhibitors; recombinant JMJD2E demethylation, MALDI-TOF-MS; actives 90% (n = 45); AID 2688, 2010;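 active = compounds whose IC50 for blocking JMJD2E demethylation is below 100 µM; inconclusive = dose dependent effect but IC50 above 100 µM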
G9a inh-2 – qHTS Assay for Inhibitors of Histone Lysine Methyltransferase G9a: Hit Confirmation. shares compounds with JMJD2A Tudor. G9a H3K9 monomethylation, AlphaScreen, 2 h. Potency, µM, most hits filed as inhibitors. actives 89% (n = 370); also: potency is read from the fitted curve at half-maximal effect; nearly all actives have a fitted effect of over 65% in size
RGS4 confirm – qHTS for Inhibitors of Regulator of G Protein Signaling(RGS) 4: Hit Validation | shares compounds with JMJD2A Tudor | RGS4 GAP activity, Transcreener GDP fluorescence polarization | Potency, µM, hits mostly inhibitors | actives 80% (n = 25) | AID 602388, 2012
Target sequence (P49798 whole entry, looked up): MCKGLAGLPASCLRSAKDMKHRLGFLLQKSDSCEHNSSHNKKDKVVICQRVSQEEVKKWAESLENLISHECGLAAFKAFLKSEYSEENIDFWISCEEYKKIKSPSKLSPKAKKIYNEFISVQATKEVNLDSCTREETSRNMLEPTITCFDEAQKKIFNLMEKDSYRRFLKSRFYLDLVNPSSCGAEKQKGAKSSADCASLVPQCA
Numbers without * were called inactive; ? = inconclusive; · = no result shown; [ ] = another dose, or the depositor's remark. An excerpt weighted towards active compounds, which were near 12% of everything screened. Unless noted, calls follow the shape of the dose curve; as a rule, active = well fitted curve in the direction sought with a large enough effect; inconclusive = small, poorly fitted or top-dose-only effect, or another doubt; inactive = no such curve, though single readings can be large; an effect the other way counts as inactive or inconclusive.

SMILES	BAZ2B inh	JMJD2A Tudor	Sfp inh	HP1b binding inh	L3MBTL1 inh	G9a inh-1	G9a inh-2	others
CC(NC(=O)CCC(=O)Nc1ccccc1O)c1ccccc1 (stereo not given)	·	9%	·	36%	·	·	·
CCOc1cccc(-c2cc(-c3n[nH]c(=S)n3CC)c3ccccc3n2)c1	?	?	?	-16%	-3%	?	·
O=C(CSC1=NCCS1)N1CCc2ccccc21	-1%	15%	8%	21%	·	?	1.6*
COc1cccc(C(=O)c2cn(CC(=O)Nc3cccc(Cl)c3C)c3nc(C)ccc3c2=O)c1	4%	-3%	·	39%	·	7%[59 µM]	·
COc1ccc(C(=O)COC(=O)CN2CC(=O)Oc3ccccc32)cc1Br	25µM*	35µM*	?	-7%	·	?	25*
CCN(Cc1ccccc1)Cc1c(O)ccc2c(=O)c(-c3ccccc3)c(C(F)(F)F)oc12	-6%	3%	·	86%	·	?	45*
CCc1ccc(/C=N/n2c(C)cc(C)c(C#N)c2=O)cc1	-30%	-6%	8%	34%	-8%	-8%[59 µM]	·
Cc1ccc2ncccc2c1	25%	-5%	·	55%	-7%	1%[0.501 µM]	·
O=C(COC(=O)CNC(=O)c1ccccc1)NCCNC(=O)COC(=O)CNC(=O)c1ccccc1	2%	3%	·	18%	6%	17%[12.7 µM]	·
O=C1OC2(CCCCC2)OC(=O)C1=CNc1ccc2c(c1)OCO2	9%	-10%	1%	20%	18%	8%[59 µM]	·
Cc1ccc(NC(=O)CC2SC3=NCCCN3C2=O)c(C)c1 (stereo not given)	2%	20%[11.4 µM]	?	4%	·	0.71µM*	4.5*
CCn1nnnc1NCc1ccc(N2CCCC2)cc1	-26%	20µM*	?	?	-18%	?	10*
CCc1ccc(NC(=O)COC(=O)CN2C(=O)COc3ccccc32)cc1	14%	-6%	-6%	43%	·	9%[59 µM]	·
CCN(CC)c1ccc(NC(=O)COC(=O)Cc2ccsc2)cc1	45µM*	50µM*	·	?	?	2.8µM*	6.3*
CN(C)c1ccc(/C=C/C(=O)c2ccc3c(c2)OCCO3)cc1[N+](=O)[O-]	?	-6%	-3%	13%	-12%	?	·
CCCn1c(CNc2ccccc2O)nc2ccccc21	?	?	?	-7%	·	?	11*
CO[C@H]1[C@H](O[C@H]2O[C@@H](C)[C@@H](O[C@@H]3C[C@](C)(O)[C@H](O)[C@H](C)O3)[C@@H](N(C)C)[C@@H]2O)[C@@H](CC=O)C[C@@H](C)[C@@H](O[C@H]2CC[C@H](N(C)C)[C@H](C)O2)/C=C\C=C/C[C@@H](C)OC(=O)C[C@H]1O	·	·	20%	·	·	35%[21.5 µM]	·
COc1cccc(NC(=O)Cc2nnc(SCC(=O)c3ccccc3)n2C)c1	11%	-12%	?	24%	24%	0.35µM*	0.71*
Nn1c(SCC(=O)Nc2cccnc2Cl)nnc1-c1ccccc1	7%	20µM*	·	?	3%	?	0.8*
CCOc1ccc(OCC)c(NC(=O)c2nnn(CC(=O)Nc3cc(C)cc(C)c3)c2N)c1	-36%	-23%	-14%	23%	·	-3%	·
Oc1ccccc1C=NC1=NN(c2cccc(C(F)(F)F)c2)CC1	?	?	-15%	-5%	?	1µM*	0.8*
Cc1c(Cl)cccc1-n1ncc(C(=O)Nc2ccc3c(c2)OCCO3)c1C1CCN(C(=O)OC(C)(C)C)CC1	-20%[57.1 µM]	-34%	·	0%	·	?	·
Cc1ccc2c(CC(=O)NC3CCCc4ccccc43)coc2c1 (stereo not given)	-2%	-12%	14%	15%	-11%	22%[59 µM]	·
CCCCCOC(=O)NC1CCS(=O)(=O)C1 (stereo not given)	-25%	-2%	24%	42%	·	-8%[59 µM]	·
O=C(Cc1cccs1)N=Nc1c(O)[nH]c2ccc(Br)cc12	?	?	2%	-10%	-11%	?	·
SMILES	BAZ2B inh	JMJD2A Tudor	Sfp inh	HP1b binding inh	L3MBTL1 inh	G9a inh-1	G9a inh-2	others
COc1ccc(S(=O)(=O)Nc2c(C)cc(C)cc2C)c2cccnc12	-6%	-14%	3%	49%	-4%	16%	·
Cc1cc(Cl)ccc1NS(=O)(=O)c1ccc2c(c1)CC(C)N2C(=O)C1CCC1 (stereo not given)	-3%	-25%	·	28%	·	2%[59 µM]	·
Oc1ccc(COCc2ccccc2)c2cccnc12	28µM*	?	24%	45%	8.9µM*	23%[12.7 µM]	·	JMJD2E inh=23µM*;FDH inh=-36%;JMJD2E MALDI inh=25*
CN(C)c1ccc(NC(=O)COC(=O)CCC(=O)c2ccc(F)cc2)cc1	?	?	-15%	-2%	·	2.5µM*	7.1*
Cc1ccc(S(=O)(=O)NCCC(=O)OCc2ccc([N+](=O)[O-])cc2)cc1C	-8%	-29%	·	-2%	-8%	-50%	·
CC(C)NC(=O)c1n[nH]c(=O)c2ccccc12	4%	-13%	17%	48%	-4%	-4%	·
O=C(CSc1ncn[nH]1)c1cccc([N+](=O)[O-])c1	-9%	28µM*	50µM*	12%	-3%	25µM*	·	JMJD2E inh=10µM*;FDH inh=0.89µM*
Cc1ccc(C)c(N(CC(=O)NC2CCCC2)C(=O)CCC(=O)Nc2cc(C)on2)c1	-11%	-1%	16%	7%	·	17%	·
